This passage reports Potency and outcome results from PubChem BioAssay (Tox21).

A short description of assay [1]: qHTS assay to identify small molecule agonists of the estrogen receptor alpha (ER-alpha) signaling pathway in the presence of an antagonist - cell viability counter screen (AID 1259386). Note: nearly all actives have a fitted effect of over 30% in size. Note: potency is the fitted concentration of half-maximal effect. An outline of the steps: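 Read-out: CellTiter-Fluor fluorescence after 1hr reagent incubation, measured in the same wells as the luciferase readout. VM7Luc4E2 cells were exposed to 15 compound concentrations with 10.0nM ICI-182,780 for 22hr at 37C.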
In general terms: In qHTS, concentration-response curves come from the screen itself.

The target of assay [2] is Progesterone receptor (Homo sapiens) (UniProt P06401). Put plainly: qHTS assay to identify small molecule antagonists of the progesterone receptor (PR) signaling pathway (AID 1346795; active = well fitted inhibition curve with a large enough effect in the signal ratio in the repeat runs, not every such curve was filed as active; the % refers to the signal ratio; note: potency is the fitted concentration of half-maximal effect). An outline of the steps:
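In HEK293T cells bearing the PR-UAS-bla reporter, compound effects on promegestone-driven (1 nM) beta-lactamase expression are assessed after 16 hr using a fluorescent FRET substrate incubated 2 hr at room temperature.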

Assay [3] in a line: qHTS assay to identify small molecule antagonists of the TGF-beta/Smad signaling pathway - cell viability counter screen (AID 1346824). Note: nearly all actives have a fitted effect of over 50% in size. The essentials: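 Cytotoxicity counter-screen run in the same wells as the beta-lactamase Smad reporter read: CellTiter-Glo luminescence after 30 min at room temperature. HEK 293T SBE-bla cells had 5 hr compound exposure at 37 C with TGF-beta1 (0.25 ng/mL stock).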

The nature of assay [4]: qHTS assay to identify small molecule agonists of the TGF-beta/Smad signaling pathway - cell viability counter screen (AID 1346829). Note: top concentration of the series differs between compounds; nearly all actives have a fitted effect of over 45% in size. The essentials: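 Luminescence from CellTiter-Glo, read after a 30 min room-temperature incubation, gives cell viability of SBE-bla HEK 293T cells treated 5 hr with compounds at 37 C.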
Assay [5] addresses Thyrotropin-releasing hormone receptor (Homo sapiens) (UniProt P34981). The experiment in a line: qHTS assay to identify small molecule antagonists of the thyrotropin-releasing hormone receptor (TRHR) signaling pathway (AID 1346877; active = well fitted inhibition curve with a large enough effect in the repeat runs, not every such curve was filed as active; note: series mostly up to about 51 µM). An outline of the steps: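 HEK293/TRHR cells, 18 h, 37 °C; Ca2+ dye 2 h; cpd 5 min RT; TRH 1 nM final; fluorescence read 3 min, 1 s intervals; 15 concs, triplicate.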

Assay [6] shares this target. The experiment in a line: qHTS assay to identify small molecule agonists of the thyrotropin-releasing hormone receptor (TRHR) signaling pathway (AID 1346891; calls by dose curve; note: series mostly up to about 58 µM). The essentials: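 Screening of agonists relied on calcium signalling in HEK293 cells expressing human TRHR: dye loading 2 h at 37 °C preceded compound addition and a 3-min fluorescence time course.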
Assay [7] is described as follows: Human pregnane X receptor (PXR) small molecule agonists, qHTS cell viability counter screen (AID 1346977). Note: nearly all actives have a fitted effect of over 50% in size. Note: potency is the fitted concentration of half-maximal effect. The essentials: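 Tox21 qHTS format; PXR-Luc HepG2, 2,000/well, charcoal-stripped FBS 5%. Cpd exposure 24hr. Read: CellTiter-Fluor fluorescence, multiplexed with luciferase.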
A short description of assay [8]: Caspase-3/7 induction in HepG2 cells by small molecules, qHTS assay (AID 1346978). Note: nearly all actives have a fitted effect of over 15% in size. The essentials: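 Caspase-3/7 induction was measured by Caspase-Glo 3/7 luminescence (30 min, room temperature) after a 17 hr compound exposure of wild-type HepG2 cells seeded at 2,000 per well and pre-incubated 5 hr.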
The nature of assay [9]: Caspase-3/7 induction in CHO-K1 cells by small molecules, qHTS cell viability counter screen (AID 1346979). Note: nearly all actives have a fitted effect of over 35% in size. Note: potency is the fitted concentration of half-maximal effect. The essentials: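 CellTiter-Fluor viability check, qHTS format: wild-type CHO-K1, 16hr compound treatment, 1hr reagent incubation, fluorescence read.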
Assay [10] in a line: Caspase-3/7 induction in CHO-K1 cells by small molecules, qHTS assay (AID 1346980). Note: nearly all actives have a fitted effect of over 15% in size. The essentials: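 Luminescent Caspase-Glo 3/7 read (30min, room temperature) quantified apoptosis induction. Cells were wild-type CHO-K1, treated with compound for 17hr at 37 C and 5% CO2.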
The nature of assay [11]: Caspase-3/7 induction in HepG2 cells by small molecules, qHTS cell viability counter screen (AID 1346981). Note: nearly all actives have a fitted effect of over 30% in size. Note: potency is the fitted concentration of half-maximal effect. The essentials: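 Fluorescence read-out of live-cell protease activity (CellTiter-Fluor) after 1 hr with reagent. This was measured in the same wells as the caspase-3/7 luminescence, on HepG2 cells exposed to DMSO-dissolved compounds for 16 hr at 37 C.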
The target in assay [12] is Nuclear receptor subfamily 1 group I member 2 (Homo sapiens) (UniProt O75469). Put plainly: Human pregnane X receptor (PXR) small molecule agonists, qHTS assay (AID 1346982). Note: nearly all actives have a fitted effect of over 35% in size. Note: potency is the fitted concentration of half-maximal effect. An outline of the steps:
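HepG2 PXR-Luc reporter line, 5% charcoal-stripped FBS; 5 hr pre-incubation, compound (DMSO) 24 hr at 37 C/5% CO2; ONE-Glo 30 min RT; luminescence read-out.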

Assay [13] can be described thus: qHTS assay to identify small molecule antagonists of the progesterone receptor (PR) signaling pathway - cell viability counter screen (AID 1346798). Note: nearly all actives have a fitted effect of over 50% in size. Note: potency is the fitted concentration of half-maximal effect. An outline of the steps:
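Following a 4 hr attachment, PR-UAS-bla HEK293T cells in charcoal-stripped FBS medium were exposed to compounds with R5020 for 16 hr; CellTiter-Glo was added and luminescence read after 30 min at room temperature.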

The nature of assay [14]: qHTS assay to identify small molecule agonists of the progesterone receptor (PR) signaling pathway - cell viability counter screen (AID 1346799; calls by dose curve; note: nearly all actives have a fitted effect of over 45% in size; note: potency is the fitted concentration of half-maximal effect). An outline of the steps: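 Here, 3,000 PR-UAS-bla HEK293T cells per well were treated with compounds for 16 hr after a 6 hr preincubation at 37C and 5% CO2; cell viability is the CellTiter-Glo luminescence signal.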
Assay [15] is described as follows: qHTS assay to identify small molecule agonists of the TGF-beta/Smad signaling pathway (AID 1346859; active = well fitted activation curve with a large enough effect in the signal ratio in the repeat runs, not every such curve was filed as active; the % refers to the signal ratio; note: series mostly up to about 77 µM). The essentials:
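Each well held 4,000 SBE-bla HEK 293T cells incubated overnight before compound addition; 5 hr later the cleavable FRET substrate went on for 2 hr at room temperature, and fluorescence was read at two emissions.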

Assay [16] addresses Cytochrome P450 2D6 (Homo sapiens) (UniProt P10635). Put plainly: Cytochrome P450 Family 2 Subfamily D Member 6 (CYP2D6) small molecule antagonists: luciferase reporter qHTS assay (AID 1671196). Note: nearly all actives have a fitted effect of over 50% in size. Note: potency is the fitted concentration of half-maximal effect. The essentials:
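Luminogenic proluciferin substrate, CYP2D6 enzyme; 10 min RT preincubation with compound, NADPH regeneration system added, 1 h RT. Stop/detection reagent, 20 min RT, luminescence read (RLU). Signal proportional to CYP activity.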

Assay [17] deals with Progesterone receptor (Homo sapiens) (UniProt P06401). Put plainly: qHTS assay to identify small molecule agonists of the progesterone receptor (PR) signaling pathway (AID 1346784; calls by dose curve; note: nearly all actives have a fitted effect of over 30% in size). An outline of the steps:
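Compounds were tested for PR agonism in HEK 293T cells bearing a beta-lactamase gene under UAS control. Treatment lasted 16 hr at 37C; signal came from fluorescence of a FRET substrate.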

A number with no mark means an inactive call. Inconclusive results are not listed. Activity calls are given as the source filed them. Unless noted, calls come from the whole dose curve; as a rule, active = well fitted curve in the direction sought with a large enough effect in the repeat runs; inconclusive = weak or mixed curves; inactive = no such curve, though single readings can be large; an effect the other way counts as inactive or inconclusive.

Progesterone receptor (Homo sapiens), sequence (P06401 whole entry, looked up): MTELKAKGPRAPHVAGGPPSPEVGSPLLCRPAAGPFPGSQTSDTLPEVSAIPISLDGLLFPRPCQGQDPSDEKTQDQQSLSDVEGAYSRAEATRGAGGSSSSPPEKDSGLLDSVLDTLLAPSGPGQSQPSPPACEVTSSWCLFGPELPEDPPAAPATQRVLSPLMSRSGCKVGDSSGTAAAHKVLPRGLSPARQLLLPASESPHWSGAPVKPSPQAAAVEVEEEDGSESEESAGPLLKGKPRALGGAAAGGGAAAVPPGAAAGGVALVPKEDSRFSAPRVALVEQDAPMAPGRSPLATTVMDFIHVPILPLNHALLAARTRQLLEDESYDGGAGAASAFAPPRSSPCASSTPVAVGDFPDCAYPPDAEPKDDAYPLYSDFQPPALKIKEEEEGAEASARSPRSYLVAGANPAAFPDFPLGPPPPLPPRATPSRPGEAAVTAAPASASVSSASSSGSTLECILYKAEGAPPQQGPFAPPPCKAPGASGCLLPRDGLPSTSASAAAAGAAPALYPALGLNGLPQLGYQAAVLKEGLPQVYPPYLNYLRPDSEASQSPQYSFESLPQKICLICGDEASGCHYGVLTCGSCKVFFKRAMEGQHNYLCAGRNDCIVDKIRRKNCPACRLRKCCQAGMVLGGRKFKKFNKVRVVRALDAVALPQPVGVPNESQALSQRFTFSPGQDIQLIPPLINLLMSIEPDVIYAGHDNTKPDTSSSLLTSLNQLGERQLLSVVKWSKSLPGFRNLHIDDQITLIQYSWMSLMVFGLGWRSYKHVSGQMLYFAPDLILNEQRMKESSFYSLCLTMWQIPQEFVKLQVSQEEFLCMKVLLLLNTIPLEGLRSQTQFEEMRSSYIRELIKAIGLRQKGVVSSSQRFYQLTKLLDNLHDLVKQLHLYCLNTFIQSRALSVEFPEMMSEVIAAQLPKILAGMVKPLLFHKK
Thyrotropin-releasing hormone receptor (Homo sapiens), sequence (P34981 whole entry, looked up): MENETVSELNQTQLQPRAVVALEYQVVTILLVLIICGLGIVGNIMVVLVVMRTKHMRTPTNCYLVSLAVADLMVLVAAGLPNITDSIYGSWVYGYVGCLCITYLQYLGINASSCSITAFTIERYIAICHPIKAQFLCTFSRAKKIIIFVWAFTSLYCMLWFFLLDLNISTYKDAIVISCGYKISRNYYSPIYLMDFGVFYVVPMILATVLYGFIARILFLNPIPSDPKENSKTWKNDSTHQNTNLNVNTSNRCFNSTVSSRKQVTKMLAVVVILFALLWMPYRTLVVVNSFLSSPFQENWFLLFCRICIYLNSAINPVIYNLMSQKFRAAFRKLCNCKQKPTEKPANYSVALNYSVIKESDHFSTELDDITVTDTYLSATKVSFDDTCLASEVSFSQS
Nuclear receptor subfamily 1 group I member 2 (Homo sapiens), sequence (O75469 whole entry, looked up): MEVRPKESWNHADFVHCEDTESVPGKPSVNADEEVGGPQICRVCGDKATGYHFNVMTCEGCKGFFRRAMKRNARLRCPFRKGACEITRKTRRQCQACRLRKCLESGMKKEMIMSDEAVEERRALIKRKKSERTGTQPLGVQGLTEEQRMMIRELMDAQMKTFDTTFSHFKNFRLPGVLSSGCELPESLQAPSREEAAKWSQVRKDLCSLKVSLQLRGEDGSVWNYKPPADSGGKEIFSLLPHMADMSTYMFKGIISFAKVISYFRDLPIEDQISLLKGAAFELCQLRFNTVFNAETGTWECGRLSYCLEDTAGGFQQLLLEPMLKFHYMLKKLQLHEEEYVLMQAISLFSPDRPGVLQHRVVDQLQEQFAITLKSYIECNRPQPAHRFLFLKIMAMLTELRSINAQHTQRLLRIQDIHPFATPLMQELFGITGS
Cytochrome P450 2D6 (Homo sapiens), sequence (P10635 whole entry, looked up): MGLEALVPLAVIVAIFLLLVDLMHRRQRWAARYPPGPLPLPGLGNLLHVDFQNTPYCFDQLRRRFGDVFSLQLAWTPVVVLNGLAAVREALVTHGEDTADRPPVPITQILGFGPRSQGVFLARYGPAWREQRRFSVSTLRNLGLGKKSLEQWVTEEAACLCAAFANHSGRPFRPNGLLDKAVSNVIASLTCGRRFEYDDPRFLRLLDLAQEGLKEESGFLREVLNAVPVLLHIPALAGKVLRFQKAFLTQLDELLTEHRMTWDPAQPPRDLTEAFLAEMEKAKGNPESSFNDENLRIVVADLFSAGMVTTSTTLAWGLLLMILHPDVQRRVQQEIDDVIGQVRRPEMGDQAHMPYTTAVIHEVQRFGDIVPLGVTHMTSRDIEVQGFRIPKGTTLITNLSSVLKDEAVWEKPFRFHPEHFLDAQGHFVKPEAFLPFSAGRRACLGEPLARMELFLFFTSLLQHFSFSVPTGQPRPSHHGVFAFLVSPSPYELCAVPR

`Cc1c(C)c2c(c(C)c1OC(=O)CCC(=O)OCCO)CC[C@@](C)(CCC[C@H](C)CCC[C@H](C)CCCC(C)C)O2`: the Potency result in [1], in assay [3], in assay [4], in assay [6], in assay [7] and in [8] was “inactive” throughout. Also, the Potency result in [9], in assay [10], in assay [11] and in [12] was “inactive” each time. Further, the Potency in assay [2] was 26.6 µM (active). In addition, the compound was called inactive in assay [5].
Consider `CC(=O)Nc1cc(S(=O)(=O)O)cc2cc(S(=O)(=O)O)c(N=Nc3ccccc3)c(O)c12`, for which the Potency was 17.2 µM (active) in assay [1]; 21.7 µM (active) in assay [7]; 27.3 µM (active) in assay [9]; 24.3 µM (active) in [11]; 35.6 µM (active) in assay [16]. In addition, the Potency result in assay [2], in assay [13], in [14], in assay [3], in [4] and in assay [15] was “inactive” in each case. The Potency entry in assay [6], in assay [8], in [10] and in assay [12] was “inactive” throughout. The outcome in assay [5] was inactive.
As for `CC(C)(C)C(=O)C(=O)O`, the Potency entry in [17], in assay [2], in [13], in [14], in assay [3] and in assay [4] was “inactive” in each case. Besides, the Potency result in assay [15], in [6], in [8], in assay [9], in assay [10] and in assay [16] was “inactive” throughout. The compound was called inactive in assay [5].
As to `CC1=Nc2ccc3ccccc3c2C1(C)C`, the Potency entry in [1], in assay [3], in [4], in assay [6], in assay [8] and in assay [10] was “inactive” throughout. Moreover, the Potency is 12.2 µM (active) in assay [13], 24.3 µM (active) in assay [14] and 35.6 µM (active) in assay [16]. Besides, the outcome in assay [5] was inactive.
Consider `CCOC(=O)c1ccc(OCCN2C[C@H](O)[C@@H](O)[C@H](O)[C@H]2CO)cc1`, for which the Potency entry in [17], in assay [2], in [13], in [14], in [3] and in assay [4] was “inactive” throughout. In addition, the Potency entry in assay [15], in [6], in [7], in [8], in assay [9] and in [10] was “inactive” throughout. In addition, the Potency result in assay [11] and in assay [12] was “inactive” in each case. The call in assay [5] was inactive.
Take `CCC(=O)OC`: the Potency entry in assay [17], in assay [2], in assay [13], in [14], in assay [3] and in assay [4] was “inactive” in each case. Further, the Potency result in assay [15], in assay [6], in assay [7], in assay [8], in assay [9] and in assay [11] was “inactive” in each case. Moreover, the Potency entry in assay [12] and in [16] was “inactive” each time. The compound was classed as inactive in assay [5].
Turning to `CC(O)c1ccccc1` (stereo not given), the Potency entry in assay [17], in assay [2], in assay [13], in assay [14], in assay [3] and in assay [4] was “inactive” each time. Moreover, the Potency entry in assay [15], in [6], in assay [7], in [8], in assay [9] and in [11] was “inactive” each time. Further, the Potency entry in assay [12] and in assay [16] was “inactive” throughout. The compound was called inactive in assay [5].
Turning to `COC(=O)c1nc(Cl)c(Cl)nc1N`, the Potency result in assay [1], in assay [3], in assay [4], in assay [6], in assay [8] and in [10] was “inactive” in each case. Moreover, the Potency entry in [16] was “inactive”. Moreover, in assay [5], the compound was classed as inactive. Moreover, the Potency in [9] was 8.41 µM (active); in assay [12], 10.6 µM (active).
Take `O=C1c2ccccc2C(=O)C1(O)O`: the Potency result in assay [17], in assay [2], in [13], in assay [14], in assay [6] and in [10] was “inactive” each time. Also, the outcome in assay [5] was inactive. Also, the Potency in assay [9] is 54.8 µM (active); in assay [12], 61.4 µM (active).
